Assay results from PubChem BioAssay (EPA / NIEHS).
Results filed as inconclusive are left out. Activity calls are given as the source filed them. Rule for the calls, unless noted: active = hit-call score of the fitted dose curve at least 0.9, where 1 is the maximum; inactive = score below 0.9.

Assays:
[1] = biological target: Bile acid receptor (Homo sapiens) (UniProt Q96RI1); assay: ATG_FXR_TRANS: Attagene TRANS-FACTORIAL HepG2 Assay for Farnesoid X Receptor (FXR) (AID 2282979; active = hit-call score of the fitted dose curve at least 0.9, where 1 is the maximum;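 note: hits raise reporter mRNA above DMSO so AC50 marks FXR activation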); settings: HepG2 Attagene TRANS FXR-GAL4 reporter transcription
Sequence of Bile acid receptor (Homo sapiens) (Q96RI1 whole entry, looked up, the tested form may be a part): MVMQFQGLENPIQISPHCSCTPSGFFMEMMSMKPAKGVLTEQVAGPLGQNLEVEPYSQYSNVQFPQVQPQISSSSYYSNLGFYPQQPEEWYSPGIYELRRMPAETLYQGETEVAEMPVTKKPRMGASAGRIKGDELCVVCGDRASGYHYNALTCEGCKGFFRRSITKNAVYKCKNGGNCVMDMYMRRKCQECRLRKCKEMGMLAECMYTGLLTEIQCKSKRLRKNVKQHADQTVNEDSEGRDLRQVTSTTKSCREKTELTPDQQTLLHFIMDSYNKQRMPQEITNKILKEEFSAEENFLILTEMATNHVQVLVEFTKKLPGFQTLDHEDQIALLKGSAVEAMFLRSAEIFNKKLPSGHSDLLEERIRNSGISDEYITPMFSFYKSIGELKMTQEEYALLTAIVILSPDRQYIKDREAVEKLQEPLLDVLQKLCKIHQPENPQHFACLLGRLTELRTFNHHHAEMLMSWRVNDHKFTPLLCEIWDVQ
Summary of the method: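 After 24 h chemical treatment of transfected HepG2 cells, GAL4-UAS reporter transcripts driven by an exogenous FXR-GAL4 fusion were measured by RT-PCR and capillary electrophoresis. Increases over DMSO were fitted.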

[2] = biological target: Oxysterols receptor LXR-beta (Homo sapiens) (UniProt P55055); assay: ATG_LXRb_TRANS: Attagene TRANS-FACTORIAL HepG2 Assay for human Liver X Receptor beta (LXRb) (AID 2282981; active = hit-call score of the fitted dose curve at least 0.9, where 1 is the maximum); settings: HepG2 Attagene TRANS GAL4-LXRb reporter, mRNA
Sequence of Oxysterols receptor LXR-beta (Homo sapiens) (P55055 whole entry, looked up, the tested form may be a part): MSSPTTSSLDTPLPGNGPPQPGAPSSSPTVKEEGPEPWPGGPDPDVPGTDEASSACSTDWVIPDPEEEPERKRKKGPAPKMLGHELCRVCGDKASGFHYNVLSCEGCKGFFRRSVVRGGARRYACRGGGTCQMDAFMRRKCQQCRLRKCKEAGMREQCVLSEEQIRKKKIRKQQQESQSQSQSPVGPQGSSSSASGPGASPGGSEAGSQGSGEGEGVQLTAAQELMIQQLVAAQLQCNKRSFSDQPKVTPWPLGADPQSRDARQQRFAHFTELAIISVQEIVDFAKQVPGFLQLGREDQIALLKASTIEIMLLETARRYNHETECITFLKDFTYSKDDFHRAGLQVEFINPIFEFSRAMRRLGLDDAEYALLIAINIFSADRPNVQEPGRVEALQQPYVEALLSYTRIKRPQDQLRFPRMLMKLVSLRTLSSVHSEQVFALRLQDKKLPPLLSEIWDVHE
Summary of the method: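 After 24 h chemical treatment of transfected HepG2 cells carrying exogenous NR-Gal4 chimeras, reporter mRNA was quantified by fluorescent RT-PCR and capillary electrophoresis; activity taken as increase over DMSO controls.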

[3] = biological target: Hepatocyte nuclear factor 4-alpha (Homo sapiens) (UniProt P41235); assay: ATG_HNF4a_TRANS: Attagene TRANS-FACTORIAL HepG2 Assay for human Hepatocyte Nuclear Factor 4 alpha (HNF4a) (AID 2282982; active = hit-call score of the fitted dose curve at least 0.9, where 1 is the maximum); settings: HepG2 HNF4a transactivation reporter, mRNA readout
Sequence of Hepatocyte nuclear factor 4-alpha (Homo sapiens) (P41235 whole entry, looked up, the tested form may be a part): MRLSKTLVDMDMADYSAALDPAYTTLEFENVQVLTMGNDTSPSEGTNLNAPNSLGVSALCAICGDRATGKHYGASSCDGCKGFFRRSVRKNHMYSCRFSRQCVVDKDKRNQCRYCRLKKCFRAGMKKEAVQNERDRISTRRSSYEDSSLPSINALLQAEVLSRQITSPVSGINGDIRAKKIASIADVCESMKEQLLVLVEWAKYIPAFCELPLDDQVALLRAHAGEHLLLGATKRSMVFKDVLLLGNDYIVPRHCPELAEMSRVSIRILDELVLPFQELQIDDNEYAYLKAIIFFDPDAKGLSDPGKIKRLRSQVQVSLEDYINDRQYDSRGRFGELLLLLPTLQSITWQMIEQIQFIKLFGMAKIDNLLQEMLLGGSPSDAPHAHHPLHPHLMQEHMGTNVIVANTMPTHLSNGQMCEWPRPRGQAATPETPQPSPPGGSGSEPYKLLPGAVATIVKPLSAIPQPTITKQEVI
Summary of the method: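 Activity of an exogenous HNF4a–Gal4 fusion scored as induced GAL4-UAS reporter transcripts after 24 h chemical exposure of transfected human HepG2 cells. Read-out via RT-PCR with 6-FAM labelling and capillary electrophoresis; rise over DMSO baseline.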

[4] = ATG_M_06_TRANS: Attagene TRANS-FACTORIAL HepG2 Assay for M06 Transcription Factor (Internal Marker) (AID 2282983; active = hit-call score of the fitted dose curve at least 0.9, where 1 is the maximum); settings: HepG2 Attagene TRANS M06 internal marker reporter
Summary of the method: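 Multi-reporter-transfected HepG2, 24 h treatment; reporter transcripts quantified via RT-PCR, primer-extension labelling and CE. DMSO-normalized gain-of-signal fit.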

[5] = ATG_M_32_TRANS: Attagene TRANS-FACTORIAL HepG2 Assay for M32 Transcription Factor (Internal Marker) (AID 2282984; active = hit-call score of the fitted dose curve at least 0.9, where 1 is the maximum;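 note: transcript level of a background control reporter unit measured by RT-PCR and capillary electrophoresis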); settings: HepG2 Attagene TRANS M32 internal marker reporter
Summary of the method: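 Internal background reporter in transfected HepG2: after 24 h chemical exposure, RNA reverse-transcribed, reporter cDNA amplified, fluorescently labelled and HpaI-cut, then sized by capillary electrophoresis. Gain of signal fitted against DMSO control.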

[6] = biological target: Nuclear receptor subfamily 4 group A member 2 (Homo sapiens) (UniProt P43354); assay: ATG_NURR1_TRANS: Attagene TRANS-FACTORIAL HepG2 Assay for human Nuclear Receptor Related Protein 1 (NURR1) (AID 2282985; active = hit-call score of the fitted dose curve at least 0.9, where 1 is the maximum); settings: HepG2 Attagene TRANS reporter, mRNA readout
Sequence of Nuclear receptor subfamily 4 group A member 2 (Homo sapiens) (P43354 whole entry, looked up, the tested form may be a part): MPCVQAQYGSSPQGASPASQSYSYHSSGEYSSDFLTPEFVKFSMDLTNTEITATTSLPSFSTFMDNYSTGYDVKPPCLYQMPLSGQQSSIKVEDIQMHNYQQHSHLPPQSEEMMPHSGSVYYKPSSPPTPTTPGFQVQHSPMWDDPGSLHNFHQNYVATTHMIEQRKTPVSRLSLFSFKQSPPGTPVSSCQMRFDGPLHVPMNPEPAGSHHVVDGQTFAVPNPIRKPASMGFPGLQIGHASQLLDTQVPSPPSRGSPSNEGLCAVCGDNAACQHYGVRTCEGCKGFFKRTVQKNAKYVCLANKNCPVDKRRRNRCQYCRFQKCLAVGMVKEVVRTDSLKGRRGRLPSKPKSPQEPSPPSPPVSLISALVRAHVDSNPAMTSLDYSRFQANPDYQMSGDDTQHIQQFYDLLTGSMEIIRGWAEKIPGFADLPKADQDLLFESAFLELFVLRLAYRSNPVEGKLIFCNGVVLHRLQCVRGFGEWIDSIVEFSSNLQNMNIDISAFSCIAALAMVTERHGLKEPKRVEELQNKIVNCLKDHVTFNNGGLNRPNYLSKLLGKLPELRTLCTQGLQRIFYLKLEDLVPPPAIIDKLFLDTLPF
Summary of the method: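 Reporter transcript induction, measured by RT-PCR with fluorescent labelling, HpaI digestion and capillary electrophoresis, after 24 hr dosing of human HepG2 cells transiently expressing an exogenous NR-Gal4 fusion with GAL4-UAS-driven reporters; DMSO as baseline.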

[7] = biological target: Transcriptional activator Myb (Homo sapiens) (UniProt P10242); assay: ATG_Myb_CIS: Attagene CIS-FACTORIAL HepG2 Assay for human Myeloblastosis (Myb) Proto-Oncogene Transcription Factor (AID 2282986); settings: HepG2 Attagene CIS-FACTORIAL Myb reporter transcription; actives raise or lower the signal
Sequence of Transcriptional activator Myb (Homo sapiens) (P10242 whole entry, looked up): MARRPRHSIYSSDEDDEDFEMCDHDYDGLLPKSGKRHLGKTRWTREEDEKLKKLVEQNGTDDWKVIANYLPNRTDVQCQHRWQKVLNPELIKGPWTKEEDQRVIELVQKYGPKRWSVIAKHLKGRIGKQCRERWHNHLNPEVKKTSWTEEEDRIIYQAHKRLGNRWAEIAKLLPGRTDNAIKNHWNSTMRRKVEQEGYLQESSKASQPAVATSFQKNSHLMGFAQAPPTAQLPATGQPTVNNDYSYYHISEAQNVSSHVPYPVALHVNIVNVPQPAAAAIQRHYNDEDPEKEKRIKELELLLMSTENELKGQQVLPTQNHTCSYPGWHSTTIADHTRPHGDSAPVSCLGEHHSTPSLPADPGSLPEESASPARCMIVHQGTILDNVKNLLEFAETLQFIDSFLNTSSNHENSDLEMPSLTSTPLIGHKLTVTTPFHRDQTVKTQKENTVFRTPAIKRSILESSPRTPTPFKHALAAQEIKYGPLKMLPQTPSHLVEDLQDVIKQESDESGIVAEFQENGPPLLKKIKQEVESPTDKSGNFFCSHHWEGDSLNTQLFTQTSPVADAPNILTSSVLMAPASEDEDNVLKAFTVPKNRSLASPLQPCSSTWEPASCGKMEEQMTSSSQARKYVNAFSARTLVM
Summary of the method: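 HepG2 cells were transiently transfected with cis-regulated multiple reporter transcription units reflecting endogenous Myb activity, then exposed to compound for 24 hours. Reporter mRNA was measured by RT-PCR with capillary electrophoresis; bidirectional fitting versus DMSO baseline.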

[8] = biological target: Nuclear respiratory factor 1 (Homo sapiens) (UniProt Q16656); assay: ATG_NRF1_CIS: Attagene CIS-FACTORIAL HepG2 Assay for human Nuclear Respiratory Factor 1 (NRF1) Orphan Gene (AID 2282987); settings: HepG2 NRF1 cis-element reporter, Attagene multiplex; actives raise or lower the signal
Sequence of Nuclear respiratory factor 1 (Homo sapiens) (Q16656 whole entry, looked up): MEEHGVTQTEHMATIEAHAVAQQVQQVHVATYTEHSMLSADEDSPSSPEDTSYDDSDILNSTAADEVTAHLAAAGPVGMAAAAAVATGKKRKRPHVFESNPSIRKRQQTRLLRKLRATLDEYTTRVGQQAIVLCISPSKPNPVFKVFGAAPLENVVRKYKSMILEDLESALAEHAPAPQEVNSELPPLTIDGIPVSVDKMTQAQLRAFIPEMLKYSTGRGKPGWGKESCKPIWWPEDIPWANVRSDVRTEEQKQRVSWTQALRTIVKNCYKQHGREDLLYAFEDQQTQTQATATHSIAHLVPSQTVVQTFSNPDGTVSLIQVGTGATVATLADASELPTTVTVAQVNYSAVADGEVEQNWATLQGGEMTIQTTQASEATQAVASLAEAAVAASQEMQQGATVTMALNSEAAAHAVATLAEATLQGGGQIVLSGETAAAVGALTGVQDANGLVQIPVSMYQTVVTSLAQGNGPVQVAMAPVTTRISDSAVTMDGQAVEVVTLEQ
Summary of the method: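 HepG2 cells transiently transfected with multiple reporter transcription units under cis-regulatory promoter control, so endogenous transcription-factor activity is read. After 24 h compound exposure, reporter mRNA quantified by RT-PCR, fluorescent labelling, HpaI digestion and capillary electrophoresis; bidirectional fitting versus DMSO.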

[9] = ATG_NFI_CIS: Attagene CIS-FACTORIAL HepG2 Assay for human Nuclear Factor I (NFI) (AID 2282989); settings: HepG2 cis-regulatory reporter, NFI response element transcription; actives raise or lower the signal
Summary of the method: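 Reporter transcripts were measured by RT-PCR with fluorescent primer extension and capillary electrophoresis 24 h post-treatment. HepG2 cells carried transiently transfected cis-regulated reporter constructs reporting endogenous factor activity; gain or loss fitted against DMSO baseline.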

[10] = biological target: Myc proto-oncogene protein (Homo sapiens) (UniProt P01106); assay: ATG_Myc_CIS: Attagene CIS-FACTORIAL HepG2 Assay for human Myelocytomatosis (Myc) Proto-Oncogene Transcription Factor (AID 2282990); settings: HepG2, Attagene cis-reporter transcription factor activity; actives raise or lower the signal
Sequence of Myc proto-oncogene protein (Homo sapiens) (P01106 whole entry, looked up, the tested form may be a part): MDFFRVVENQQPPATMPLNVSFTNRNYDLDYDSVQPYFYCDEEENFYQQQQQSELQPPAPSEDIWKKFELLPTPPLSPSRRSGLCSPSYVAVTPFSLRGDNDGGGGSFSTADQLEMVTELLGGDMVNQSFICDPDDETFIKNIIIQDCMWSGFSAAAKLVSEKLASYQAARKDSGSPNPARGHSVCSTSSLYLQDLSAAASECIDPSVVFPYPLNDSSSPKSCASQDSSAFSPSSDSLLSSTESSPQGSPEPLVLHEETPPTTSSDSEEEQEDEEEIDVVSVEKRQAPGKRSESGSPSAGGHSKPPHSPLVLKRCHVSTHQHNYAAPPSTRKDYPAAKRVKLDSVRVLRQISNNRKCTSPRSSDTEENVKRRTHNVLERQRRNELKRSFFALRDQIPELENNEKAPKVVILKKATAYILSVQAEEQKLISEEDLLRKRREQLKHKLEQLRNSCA
Summary of the method: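 After 24 h chemical treatment of HepG2 cells carrying multiplexed cis-regulated reporter constructs, reporter transcripts quantified by RT-PCR and capillary electrophoresis of fluorescent fragments. Gain or loss fitted against DMSO baseline.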

[11] = ATG_NF_kB_CIS: Attagene CIS-FACTORIAL HepG2 Assay for human Nuclear Factor Kappa B (NF-kB) (AID 2282991); settings: HepG2 Attagene cis-factorial NF-kB reporter mRNA; actives raise or lower the signal
Summary of the method: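 HepG2 cells transiently transfected with multiplexed cis-element reporter units measuring endogenous transcription factor activity; reporter mRNA read 24 h after dosing by RT-PCR, fluorescent labelling, HpaI digestion and capillary electrophoresis. Bidirectional fit against DMSO baseline.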

[12] = ATG_NRF2_ARE_CIS: Attagene CIS-FACTORIAL HepG2 Assay for human Nuclear Factor Erythroid 2 Related Factor 2 (NFR2) response to Antioxidant Response Elements (ARE) (AID 2282992); settings: HepG2 Attagene ARE/NRF2 reporter, transcription factor activity; actives raise or lower the signal
Summary of the method: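 Endogenous transcription factor activity read out as reporter transcript levels (RT-PCR plus capillary electrophoresis, fluorescence) in transiently transfected HepG2 cells. Measured at 24 h after dosing; gain or loss of signal fitted versus DMSO.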

[13] = ATG_Oct_MLP_CIS: Attagene CIS-FACTORIAL HepG2 Assay for human Octamer-Binding Transcription Factor (Oct) (AID 2282993); settings: HepG2 Attagene cis-factorial Oct reporter, mRNA; actives raise or lower the signal
Summary of the method: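 Readout is reporter transcript level from RT-PCR with fluorescent primer extension and capillary electrophoresis, fitted in both directions against DMSO. Transfected HepG2 reporter units report endogenous factor activity after 24 h dosing.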

[14] = biological target: Cellular tumor antigen p53 (Homo sapiens) (UniProt P04637); assay: ATG_p53_CIS: Attagene CIS-FACTORIAL HepG2 Assay for human p53 Transcription Factor (AID 2282994); settings: HepG2 p53 cis-element reporter, Attagene mRNA; actives raise or lower the signal
Sequence of Cellular tumor antigen p53 (Homo sapiens) (P04637 whole entry, looked up): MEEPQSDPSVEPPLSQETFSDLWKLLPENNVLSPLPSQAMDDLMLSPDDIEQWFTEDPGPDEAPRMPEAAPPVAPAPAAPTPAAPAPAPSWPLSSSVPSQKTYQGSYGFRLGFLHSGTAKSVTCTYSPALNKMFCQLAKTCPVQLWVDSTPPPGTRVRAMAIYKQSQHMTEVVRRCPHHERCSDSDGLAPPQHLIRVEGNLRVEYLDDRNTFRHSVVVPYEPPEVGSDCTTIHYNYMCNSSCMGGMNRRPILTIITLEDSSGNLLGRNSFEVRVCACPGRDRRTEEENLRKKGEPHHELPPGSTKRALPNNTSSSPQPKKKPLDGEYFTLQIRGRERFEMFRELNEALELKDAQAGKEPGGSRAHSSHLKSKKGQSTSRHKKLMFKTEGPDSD
Summary of the method: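 Endogenous p53 activity read in transiently transfected HepG2 from a cis-element-driven reporter transcript after 24 h exposure. RNA reverse-transcribed, PCR-amplified, fluorescently labelled and sized by capillary electrophoresis; gain or loss fitted against DMSO baseline.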

[15] = biological target: Glucocorticoid receptor (Homo sapiens) (UniProt P04150); assay: ATG_GR_TRANS: Attagene TRANS-FACTORIAL HepG2 Assay for human Glucocorticoid Receptor (GR) (AID 2282978; active = hit-call score of the fitted dose curve at least 0.9, where 1 is the maximum;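 note: activators score as hits since higher reporter transcript over DMSO is fitted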); settings: HepG2 Attagene TRANS GR reporter, mRNA transcription
Summary of the method: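 HepG2 cells transiently transfected with multiplexed reporter units in which chimeric NR-GAL4 proteins drive GAL4-UAS reporters; 24 h compound exposure. Reporter mRNA measured by RT-PCR, 6-FAM labelling, HpaI digestion and capillary electrophoresis; gain-of-signal fitted versus DMSO.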

[16] = BSK_3C_TissueFactor: BioMAP Diversity Plus: 3C Assay for Tissue Factor Biomarker Activity (AID 2282997); settings: BioMAP 3C HUVEC, tissue factor biomarker readout; actives raise or lower the signal
Summary of the method: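 In this endothelial system, HUVEC are treated for 24 h and Tissue Factor is assessed by ELISA, normalised to DMSO.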

[17] = BSK_3C_VCAM1: BioMAP Diversity Plus: 3C Assay for Vascular cell adhesion molecule 1 (VCAM1) Biomarker Activity (AID 2282999); settings: BioMAP 3C HUVEC, VCAM1 ELISA, cytokine-stimulated; actives raise or lower the signal
Summary of the method: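 Activity fitted in both directions relative to DMSO, with ELISA measurement of the surface marker on primary HUVEC (3C) at 24 h post-treatment; parallel SRB staining (0.1% SRB, TCA-fixed, 560 nm) flagged overt cytotoxicity.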

[18] = biological target: Oxysterols receptor LXR-alpha (Homo sapiens) (UniProt Q13133); assay: ATG_LXRa_TRANS: Attagene TRANS-FACTORIAL HepG2 Assay for human Liver X Receptor alpha (LXRa) (AID 2282980; active = hit-call score of the fitted dose curve at least 0.9, where 1 is the maximum); settings: HepG2 Attagene TRANS reporter, LXRa transactivation
Sequence of Oxysterols receptor LXR-alpha (Homo sapiens) (Q13133 whole entry, looked up, the tested form may be a part): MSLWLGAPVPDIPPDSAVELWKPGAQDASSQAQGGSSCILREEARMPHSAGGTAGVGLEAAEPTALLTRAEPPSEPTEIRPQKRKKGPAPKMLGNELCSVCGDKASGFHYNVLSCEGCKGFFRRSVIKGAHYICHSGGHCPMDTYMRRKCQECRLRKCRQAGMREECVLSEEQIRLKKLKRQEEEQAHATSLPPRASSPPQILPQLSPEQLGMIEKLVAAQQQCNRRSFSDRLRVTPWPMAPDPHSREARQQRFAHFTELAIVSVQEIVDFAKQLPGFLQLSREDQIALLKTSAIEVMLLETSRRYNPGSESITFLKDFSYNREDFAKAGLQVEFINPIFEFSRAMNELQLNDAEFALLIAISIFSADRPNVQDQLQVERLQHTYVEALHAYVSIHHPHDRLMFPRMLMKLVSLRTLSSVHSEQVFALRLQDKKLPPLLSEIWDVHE
Summary of the method: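 In this multiplexed TRANS system, compounds act on HepG2 cells carrying GAL4-UAS reporter units and a receptor-GAL4 fusion for 24 h. Induced reporter RNA is amplified, fluorescently labelled and sized by capillary electrophoresis, with DMSO as baseline.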

[19] = BSK_3C_uPAR: BioMAP Diversity Plus: 3C Assay for Urokinase-type plasminogen activator receptor (uPAR) Biomarker Activity (AID 2282998); settings: BioMAP 3C HUVEC, uPAR biomarker ELISA; actives raise or lower the signal
Summary of the method: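 Cell-surface uPAR on HUVEC (3C system) read by ELISA at 24 h post-treatment, with DMSO as baseline and fitting in both directions. Parallel cultures stained with SRB to flag overt cytotoxicity.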

CCOC(OCC)OCC
outcome [1]: inactive | outcome [2]: inactive | outcome [3]: inactive | outcome [4]: inactive | outcome [5]: inactive | outcome [6]: inactive | outcome [7]: inactive | outcome [8]: inactive | outcome [9]: inactive | outcome [10]: inactive | outcome [11]: inactive | outcome [12]: inactive | outcome [13]: inactive | outcome [14]: inactive

CO[Si](CCCOCC1CO1)(OC)OC (centres undefined)
outcome [15]: inactive | outcome [2]: inactive | outcome [3]: inactive | outcome [5]: inactive | outcome [6]: inactive | outcome [7]: inactive | outcome [8]: inactive | outcome [9]: inactive | outcome [10]: inactive | outcome [11]: inactive | AC50 [12]: 73.2 µM (active) | outcome [13]: inactive | outcome [14]: inactive

CCN(CC)c1ccc(C=O)cc1
outcome [1]: inactive | outcome [2]: inactive | outcome [3]: inactive | outcome [4]: inactive | outcome [7]: inactive | outcome [8]: inactive | outcome [9]: inactive | outcome [10]: inactive | outcome [11]: inactive | outcome [12]: inactive | outcome [13]: inactive | outcome [14]: inactive | outcome [16]: inactive | outcome [17]: inactive

OCC(F)(F)C(F)(F)C(F)(F)C(F)(F)C(F)(F)C(F)(F)C(F)(F)C(F)(F)CO
outcome [1]: inactive | AC50 [18]: 10.5 µM (active) | outcome [2]: inactive | outcome [3]: inactive | outcome [4]: inactive | outcome [5]: inactive | outcome [6]: inactive | outcome [7]: inactive | outcome [8]: inactive | outcome [9]: inactive | outcome [10]: inactive | outcome [11]: inactive | outcome [12]: inactive | outcome [13]: inactive | outcome [14]: inactive | outcome [16]: inactive | outcome [17]: inactive

O=c1cccc[nH]1
outcome [15]: inactive | outcome [2]: inactive | outcome [3]: inactive | outcome [4]: inactive | outcome [5]: inactive | outcome [6]: inactive | outcome [7]: inactive | outcome [8]: inactive | outcome [9]: inactive | outcome [10]: inactive | outcome [11]: inactive | outcome [12]: inactive | outcome [13]: inactive | outcome [14]: inactive

O=S(=O)(Cl)C(F)(F)C(F)(F)C(F)(F)C(F)(F)C(F)(F)C(F)(F)C(F)(F)C(F)(F)F
outcome [1]: inactive | outcome [18]: inactive | outcome [4]: inactive | outcome [5]: inactive | outcome [6]: inactive | outcome [7]: inactive | outcome [8]: inactive | outcome [9]: inactive | outcome [10]: inactive | outcome [11]: inactive | AC50 [12]: 70.3 µM (active) | outcome [13]: inactive | outcome [14]: inactive | outcome [16]: inactive | outcome [17]: inactive

CC(C)OC=O
outcome [15]: inactive | outcome [4]: inactive | outcome [6]: inactive | outcome [7]: inactive | outcome [8]: inactive | outcome [9]: inactive | outcome [10]: inactive | outcome [11]: inactive | outcome [12]: inactive | outcome [13]: inactive | outcome [14]: inactive

CC(C)(C)c1cc(CCC(=O)NCCCCCCNC(=O)CCc2cc(C(C)(C)C)c(O)c(C(C)(C)C)c2)cc(C(C)(C)C)c1O
outcome [1]: inactive | outcome [2]: inactive | outcome [3]: inactive | outcome [4]: inactive | outcome [6]: inactive | outcome [7]: inactive | outcome [8]: inactive | outcome [9]: inactive | outcome [10]: inactive | outcome [11]: inactive | outcome [12]: inactive | outcome [13]: inactive | outcome [14]: inactive | outcome [16]: inactive | outcome [19]: inactive | outcome [17]: inactive

CC(C)(C)C(=O)C1C(=O)c2ccccc2C1=O
outcome [1]: inactive | outcome [18]: inactive | outcome [2]: inactive | outcome [3]: inactive | outcome [4]: inactive | outcome [5]: inactive | outcome [6]: inactive | outcome [7]: inactive | outcome [8]: inactive | outcome [9]: inactive | outcome [10]: inactive | outcome [11]: inactive | AC50 [12]: 31.5 µM (active) | AC50 [13]: 63.1 µM (active) | outcome [14]: inactive
